# GRIN3A LBD mod: binders of NR3A ligand-binding domain, primary screen, biophysical, differential scanning fluorimetry, uHTS; AID 1259313, 2017; NR3A LBD differential scanning fluorimetry, Tm shift; 0% = protein alone, 100% = glycine-bound protein; Tm shift relative to glycine control, % at 25 µM; hit rate 2.5% among 340,000;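 active = melting temperature shift of at least 10% of the positive control shift, at one fixed dose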
# rCAG RNA binder: binders of r(CAG) RNA repeats, primary screen, biochemical, fluorescence | inhibition, % at 3 µM | AID 651821, 2012 | r(CAG) RNA repeat, TO-PRO-1 dye displacement fluorescence | hit rate 1.3% among 370,000;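 active = inhibition above the plate cutoff, the mean of all test compounds on that plate plus 3 SD, cut at about 35% in these data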;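 note: 0% = DMSO alone and 100% = 100 µM mitoxantrone as full dye displacement; higher means more dye released from RNA so lower well fluorescence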
# FAS TE block: FAS thioesterase domain inhibitors, primary screen, biochemical, fluorescence intensity, uHTS | recombinant FAS-TE, OMFH fluorogenic substrate, fluorescence endpoint | hit rate 0.67% among 360,000 | AID 602261, 2012 | inhibition, % at 15 µM;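 active = compounds whose normalised, plate-corrected inhibition of enzyme fluorescence in the single-dose primary screen is 50% or more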;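 note: 0% = DMSO with enzyme and 100% = substrate without enzyme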
# NadD inh: inhibitors of S. aureus NadD, primary screen, biochemical, colorimetric, uHTS; inhibition, % at 20 µM; purified NadD enzyme, colorimetric absorbance read-out; Nicotinate-nucleotide adenylyltransferase NadD (Staphylococcus aureus N315); hit rate 0.78% among 360,000; in the data active = inhibition above about 26%
# Starred values were filed as active, the others as inactive; . = not tested or not shown. Shown are actives, neighbours in structure and some others; about 4.3% of the full set was active somewhere.
SMILES,GRIN3A LBD mod,rCAG RNA binder,FAS TE block,NadD inh
COn1c(-c2ccccc2)nc2c1CCc1c-2no[n+]1[O-],13*,4,-4,-1
COc1cc(O)ccc1/C=N/NC(=O)c1ccc([N+](=O)[O-])cc1,2,1,5,12
COc1ccc(C(=O)Nc2cccc(NC(C)=O)c2)cc1,.,0,-8,2
COc1cc2c(cc1NC(=O)CSc1nnc(-c3ccccn3)n1-c1ccccc1)oc1ccccc12,.,10,.,.
O=[N+]([O-])c1nn(-c2ccc3c(c2)OCCO3)n(O)c1=NCc1ccc(F)cc1Cl,1,6,-1,-5
N#Cc1c(NC(=S)NC(=O)c2ccccc2)sc2c1CCC2,11*,18,-6,9
COc1ccc(CCNc2oc(-c3ccc(OC)c(OC)c3)nc2C#N)cc1,16*,2,28,-19
COc1ccccc1Nc1ccc2c(O)cc(S(=O)(=O)O)cc2c1,-1,74*,7,21
CCOC(=O)CN(C(=O)COc1nc(-c2ccccc2)cc(C)c1C#N)c1ccc(C)cc1,0,-2,49,-4
CC(/C=C1\SC(=S)N(CC(=O)O)C1=O)=C\c1ccccc1,0,8,3,3
Cc1cccc(C(=O)NNC(=O)c2cc3cc4ccccc4nc3s2)c1,9,7,0,7
Cc1ccc(NC(=S)NC(NC(=O)C(C)(C)C)C(Cl)(Cl)Cl)c(C)c1 (centres undefined),-3,-3,3,-2
O=C(Cn1ccc(C(F)(F)F)n1)NNC(=O)c1ccco1,293*,2,-7,-3
C=Cc1cccc(NC(=O)c2ccc(NC(=O)c3ccco3)cc2)c1,31*,3,11,-1
O=C(O)Cc1cn(-c2ccccc2)nc1-c1ccc(Cl)cc1,12*,10,-5,-5
O=C(CCc1ccccc1)N[C@H]1/C(=N/O)CCC[C@]12C(=O)N(Cc1ccccc1)c1ccccc12,.,7,.,.
CCCCn1c(NC(C)=O)c(C#N)c2nc3ccccc3nc21,2,11,-5,1
O=C(Nc1ccc(Cl)cc1)c1ccc(S(=O)(=O)N2CCOCC2)cc1,15*,0,1,-2
COc1ccc(-c2csc(NC(=O)CN3C(=O)C4CCCCC4C3=O)n2)cc1OC (centres undefined),12*,4,9,-2
Cc1csc(NS(=O)(=O)c2cccc([N+](=O)[O-])c2)n1,1,2,3,-2
Cc1cc(NC(=O)Nc2ccc3c(ccn3C)c2)sn1,17*,8,-1,2
COC(=O)[C@]12C[C@H](CC(=O)NCc3ccccc3)C(=O)N(Cc3cccc4ccccc34)C1=C[C@H](C(C)C)O[C@@H]2C1CC1,.,7,.,.
Cc1ccc(OCC(=O)N2CCCCC2)c(Br)c1,17*,-5,-7,-2
COc1ccc(S(=O)(=O)NCCc2c[nH]c3ccc(Cl)cc23)cc1,35*,9,18,-7
Cc1cccc(C)c1-n1nnnc1C1(C)Cn2nccc2C(=O)N1Cc1ccc(F)cc1 (centres undefined),.,-2,.,.
SMILES,GRIN3A LBD mod,rCAG RNA binder,FAS TE block,NadD inh
CC(C)COc1ccc(-c2nn(-c3ccccc3)cc2CO)cc1,7,-2,19,-9
COc1cc(N)ccc1Nc1c2ccccc2nc2ccccc12,.,.,5,35*
OC1(C#Cc2c(-c3ccsc3)sc3ccccc23)CCCCC1,.,6,.,.
CC1CCc2nc(NC(=O)Nc3ccc4c(c3)OCO4)sc2C1 (centres undefined),31*,19,2,5
Cc1ccc(NC(=O)CN2C(=O)N/C(=C/c3cccn3-c3ccc(C(=O)O)cc3)C2=O)cc1,-2,56*,-12,14
CC(C)N(C(N)=NC(=O)OCc1ccccc1)C(C)C,.,-2,.,.
CC(=O)c1sc(NC(=O)CCN2C(=O)c3ccccc3C2=O)nc1C,17*,3,-7,-1
O=S(=O)(c1ccc(Cl)cc1)N1CCN(Cc2ccncc2)CC1,-1,-1,-4,-6
C=CCN(CC#CC(=C)C)Cc1ccccc1,.,-2,.,.
Nc1cccc2c(O)cc(S(=O)(=O)O)cc12,-7,.,0,11
